PubChem BioAssay (NCATS)
Where “and” joins values, the source holds several entries; their conditions need not be identical. Equal entries are not always repeated. Results filed as inconclusive are left out. Calls of active or inactive are those of the source. Unless noted, calls come from the whole dose curve; as a rule, active = well fitted curve in the direction sought with a large enough effect; inconclusive = small, poorly fitted or top-dose-only effect, or another doubt; inactive = no such curve, though single readings can be large; an effect the other way counts as inactive or inconclusive.

Experiments:
[1] = qHTS Assay for Identifying Gametocytocidal Compounds (AID 743244); note: potency is the fitted concentration of half-maximal effect;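 for max response: % is set by controls: 0 for no effect and ±100 for the full control effect; actives lower the fluorescent signal which means gametocytes are killed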; settings: P. falciparum 3D7 stage III-V gametocytes, alamarBlue, 72 h; max response: stronger effect = lower value
Summary of the method: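 In this qHTS viability screen, late-stage 3D7 gametocytes are incubated with compound for 72 h, then with alamarBlue for 24 h; reduced resorufin fluorescence marks killing.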

[2] = qHTS profiling for inhibitors of Plasmodium falciparum (3D7) proliferation (AID 743322; call rule not given here;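 note: infected erythrocytes exposed to compound for 72 h before lysis; 100% = DMSO vehicle wells and 0% = 0.29 µM artemisinin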); settings: P. falciparum 3D7 proliferation; at 28.7 µM (top of the series) unless noted
Summary of the method: (§1)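 Parasite DNA was quantified by SYBR Green I fluorescence (ex 485, em 535 nm) after overnight lysis in saponin/Triton buffer at room temperature. Cultures at 0.3% parasitemia and 2.5% hematocrit were first exposed to compound for 72 h at 37 C; signals were normalised to artemisinin (0.29 uM) and vehicle wells.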

[3] = qHTS profiling for inhibitors of Plasmodium falciparum (DD2) proliferation (AID 743323; call rule not given here); settings: lower = more inhibition; at 28.7 µM (top of the series) unless noted
Summary of the method: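 P. falciparum Dd2-infected erythrocytes (0.3% parasitemia, 2.5% hematocrit) exposed 72 h at 37 C, 5% CO2. Lysis with SYBR Green, overnight at room temperature, fluorescence 485/535 nm; normalized to 0.29 uM artemisinin and DMSO.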

[4] = qHTS profiling of the MIPE4 collection as inhibitors of Plasmodium falciparum (3D7) proliferation (AID 743344; call rule not given here;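 note: scaled between DMSO vehicle wells and 0.29 µM artemisinin as full inhibition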); settings: P. falciparum 3D7 in erythrocytes, SYBR Green DNA fluorescence, 72 h; at 28.5 µM (top of the series) unless noted
Summary of the method: as §1

[5] = qHTS profiling of the MIPE4 collection as inhibitors of Plasmodium falciparum (DD2) proliferation (AID 743345; call rule not given here); settings: P. falciparum Dd2 in erythrocytes, SYBR Green DNA, 72 h; at 28.5 µM (top of the series) unless noted
Summary of the method: as §1

[6] = qHTS profiling of the MIPE4 collection as inhibitors of Plasmodium falciparum (DD2) proliferation (Rep 2) (AID 743346; call rule not given here); settings: P. falciparum Dd2 in erythrocytes, SYBR Green DNA, 72 h; at 28.5 µM (top of the series) unless noted
Summary of the method: as §1

[7] = qHTS profiling of the MIPE4 collection as inhibitors of Plasmodium falciparum (HB3) proliferation (AID 743347; call rule not given here;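 note: plate controls were DMSO vehicle wells for no effect and artemisinin wells for full effect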); settings: P. falciparum HB3 in erythrocytes, SYBR Green DNA, 72 h; at 28.5 µM (top of the series) unless noted
Summary of the method: as §1

[8] = Cell Proliferation Assay Versus the ED40515 IL2 Dependent ATL cell lines (AID 1053195; calls by dose curve); settings: ED40515 IL2-dependent ATL cells
Summary of the method: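 CellTiter-Glo luminescence (15 min, RT) measured viability after 48 hours at 37C; cells were ED40515 +IL2, 1000/well, in phenol red-free RPMI with 5% FBS. Controls: DMSO and 9.2 uM bortezomib.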

[9] = qHTS for Activators of Parkin Expression: LOPAC Validation Assay (NLuc Reporter) (AID 720572;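 note: 0% = DMSO and 100% = positive control compound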)
Summary of the method: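 Cells harboring the Parkin-promoter coincidence reporter were treated for 24 h at seven concentrations. NLuc output was measured sequentially after the FLuc channel and scaled between DMSO and positive control values.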

[10] = qHTS for Activators of Parkin Expression: LOPAC Validation Assay (FLuc Reporter) (AID 720573;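 note: 0% = DMSO and 100% = positive control compounds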)
Summary of the method: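 FLuc signal from Parkin-promoter coincidence reporter neuronal cells, normalized to DMSO and positive control (100%). Cells (1,500/well) pre-incubated 24 h, then exposed to LOPAC compounds in 7-point dose response for 24 h at 37 C, 5% CO2.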

[11] = qHTS assay for small molecule agonists of the antioxidant response element (ARE) signaling pathway measured by Nrf2-dependant transcriptional activity (AID 720636; active = well fitted curve in the direction sought with a large enough effect in the repeat runs; an effect the other way counts as inactive or inconclusive;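 note: HepG2 cells with an ARE-driven luciferase reporter; % of control where 0% means no effect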)
Summary of the method: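 First, ARE-luc HepG2 cells attached for 6 hr at 37 C in 1% dialyzed FBS medium. Next, compound or DMSO was added and incubated 16 hr. Finally, ONE-Glo reagent was added and luminescence measured after 30 min.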

[12] = qHTS assay for small molecule antagonists of the retinoid-related orphan receptor gamma (ROR-gamma) signaling pathway - cell viability counter screen (AID 720652; active = well fitted curve in the direction sought with a large enough effect in the repeat runs; an effect the other way counts as inactive or inconclusive;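 note: CHO reporter cells with doxycycline-induced ROR-gamma expression; compound exposure lasted 16 hr before ATP read; % is set by controls: 0 for no effect and ±100 for the full control effect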)
Summary of the method: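 Steps: seed CHO cells bearing TET-inducible ROR and ROR response element-luciferase; rest 5 hr at 37 C; add compound, then doxycycline; incubate 16 hr; add CellTiter-Glo and read luminescence as ATP-based viability.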

[13] = qHTS assay for small molecule agonists of the antioxidant response element (ARE) signaling pathway measured by Nrf2-dependant transcriptional activity - cell viability counter screen (AID 720653; active = well fitted curve in the direction sought with a large enough effect in the repeat runs; an effect the other way counts as inactive or inconclusive; note: % is set by controls: 0 for no effect and ±100 for the full control effect); settings: ARE-bla HepG2 viability, CellTiter-Glo ATP luminescence, 16 h; stronger effect = lower value
Summary of the method: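 ARE-bla HepG2 cells (2,000/well) rested 5 hrs at 37C/5% CO2, then exposed to compounds in DMSO for 16 hrs. Viability was read in the same wells as intracellular ATP by luminescence, 30 min at room temperature after reagent addition.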

[14] = target: T1, Hexokinase-4 (Homo sapiens) + Glucokinase regulatory protein (Homo sapiens) (UniProt P35557+Q14397); experiment: qHTS assay for inhibitors of recombinant human GCK-GKRP interaction: Diaphorase-coupled assay (AID 743205)
T1 sequence (P35557 whole entry, looked up): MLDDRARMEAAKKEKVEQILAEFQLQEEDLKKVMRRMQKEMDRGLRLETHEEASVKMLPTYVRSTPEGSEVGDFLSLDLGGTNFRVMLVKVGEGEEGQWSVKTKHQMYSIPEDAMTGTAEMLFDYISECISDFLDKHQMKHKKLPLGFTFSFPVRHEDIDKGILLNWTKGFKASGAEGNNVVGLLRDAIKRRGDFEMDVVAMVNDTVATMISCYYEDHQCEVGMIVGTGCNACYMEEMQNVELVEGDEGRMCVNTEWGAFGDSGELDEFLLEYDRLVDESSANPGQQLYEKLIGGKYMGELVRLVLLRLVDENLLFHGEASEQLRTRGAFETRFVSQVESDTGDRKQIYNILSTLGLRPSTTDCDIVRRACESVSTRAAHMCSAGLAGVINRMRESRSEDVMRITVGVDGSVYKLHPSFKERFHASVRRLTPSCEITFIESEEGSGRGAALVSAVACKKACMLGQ
T1 sequence (Q14397 whole entry, looked up): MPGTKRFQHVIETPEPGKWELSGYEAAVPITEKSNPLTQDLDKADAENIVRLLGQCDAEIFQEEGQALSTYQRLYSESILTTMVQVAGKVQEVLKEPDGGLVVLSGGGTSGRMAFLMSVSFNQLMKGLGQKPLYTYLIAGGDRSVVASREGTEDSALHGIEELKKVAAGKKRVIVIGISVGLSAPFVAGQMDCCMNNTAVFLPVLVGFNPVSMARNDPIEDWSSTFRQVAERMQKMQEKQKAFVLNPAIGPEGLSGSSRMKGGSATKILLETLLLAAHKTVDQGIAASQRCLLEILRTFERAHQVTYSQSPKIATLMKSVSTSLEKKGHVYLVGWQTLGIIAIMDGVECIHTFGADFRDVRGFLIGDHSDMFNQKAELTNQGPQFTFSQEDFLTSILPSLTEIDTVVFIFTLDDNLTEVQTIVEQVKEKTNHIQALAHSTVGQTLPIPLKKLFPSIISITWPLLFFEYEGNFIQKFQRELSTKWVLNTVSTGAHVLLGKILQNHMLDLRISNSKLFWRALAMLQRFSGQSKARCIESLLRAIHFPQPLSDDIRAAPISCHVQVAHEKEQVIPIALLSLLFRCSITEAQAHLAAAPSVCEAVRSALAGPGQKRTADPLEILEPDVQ
Summary of the method: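 A kinetic fluorescence read (Ex 525/Em 590 nm, every minute for 30 minutes) tracked resorufin from a G6PDH-diaphorase coupled GCK reaction. It contained 10 nM GST-GCK, 10 nM FLAG-GKRP, 5 mM glucose, 0.4 mM ATP in Hepes pH 7.6. Normalized to with/without-enzyme DMSO controls.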

[15] = target: T1, Hexokinase-4 (Homo sapiens) + Glucokinase regulatory protein (Homo sapiens); experiment: qHTS assay for inhibitors of recombinant human GCK-GKRP interaction: ADP-Glo assay (AID 743206);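 note: plate controls were DMSO plus enzyme for no effect and no enzyme for full effect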
Summary of the method: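 Pin-transferred compounds meet a 15 nM GST-GCK/15 nM FLAG-GKRP/2 uM S6P mix (dispense concentrations). ATP is then added to 0.4 mM final with 5 mM glucose, and the reaction runs 60 min at room temperature. ADP is quantified luminescently.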

[16] = target: T1, Hexokinase-4 (Homo sapiens) + Glucokinase regulatory protein (Homo sapiens); experiment: qHTS assay for inhibitors of recombinant human GCK-GKRP interaction: HTRF assay (AID 743207);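 note: 0% = DMSO with GCK present and -100% = DMSO wells lacking GCK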
Summary of the method: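 After 60 min equilibration at room temperature with anti-FLAG XL665 and anti-GST antibodies, FRET ratio (665/615 nm, excitation 320 nm) was read. Proteins: GST-GCK and FLAG-GKRP, each 5 nM, plus 2 uM S6P, pH 7.1 buffer; GCK-free wells define minimum signal.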

[17] = qHTS assay for cell viability of HEK293 cells (AID 743288); settings: ATP luminescence (CellTiter-Glo), 18 h; max response: stronger effect = lower value; note: nearly all actives have a fitted effect of over 50% in size; note: potency is the fitted concentration of half-maximal effect; for max response: % is set by controls: 0 for no effect and ±100 for the full control effect
Summary of the method: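 Readout is luciferase-coupled ATP content (CellTiter-Glo luminescence, 30 min room temperature) as a measure of metabolically competent cells. Parental HEK293 cells were plated 5 h or more before compound addition, then treated 18 h at 37 C.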

[18] = qHTS assay for cell viability of the p53RE-bla HCT-116 cell line (AID 743292); note: % is set by controls: 0 for no effect and ±100 for the full control effect; nearly all actives have a fitted effect of over 55% in size
Summary of the method: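 Quantitative high-throughput format: compounds in DMSO were pinned onto p53RE-bla HCT-116 cells (4,000/well) and incubated 16 h at 37 C. Total intracellular ATP, read by CellTiter-Glo luminescence, reflects viable cell number.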

[19] = qHTS profiling for inhibitors of Plasmodium falciparum (HB3) proliferation (AID 743324); settings: Plasmodium falciparum HB3 blood-stage proliferation; at 28.7 µM (top of the series) unless noted;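 note: 100% = DMSO vehicle wells and 0% = artemisinin-treated control wells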
Summary of the method: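 SYBR Green fluorescence (485 ex/535 em) of lysed cultures, incubated overnight at room temperature in the dark, quantifies parasite DNA. Infected erythrocytes at 0.3% parasitemia and 2.5% hematocrit were exposed 72 h; values normalized to DMSO and 0.29 uM artemisinin controls.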

[20] = Cell Proliferation Assay Versus the ED40515 IL2 Independent ATL cell lines (AID 1053194; calls by dose curve); settings: ED40515 IL2-independent ATL cells
Summary of the method: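 CellTiter-Glo luminescence, read after 15 min at RT, gave viability of IL-2-free ED40515 cells (1000/well, RPMI plus 5% FBS) following 48 h drug exposure at 37C. Control wells held DMSO or 9.2 uM bortezomib.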

CN(C)C(=O)c1ccc(S(=O)(=O)c2ccc(NC(=O)[C@@](C)(O)C(F)(F)F)c(Cl)c2)cc1
max response [1]: 2.79% (inactive) | remaining parasite growth % (stronger effect = lower value) [2]: 67.3% | activity, percent of control [3]: 97.4% | parasite growth, % of DMSO control [4]: 34.8% | parasite growth remaining, % of DMSO control (lower = more inhibition) [5]: 96.7% | parasite growth, % of control (lower = inhibition) [6]: 95.9% | growth, % of control [7]: 62% | Potency [8]: 0.332 µM (active)

NS(=O)(=O)c1cc2c(cc1Cl)NC=NS2(=O)=O
Potency [9]: inactive | outcome [10]: inactive | outcome [11]: inactive | outcome [12]: inactive | max response [13]: -14.4% (inactive) | outcome [14]: inactive | outcome [15]: inactive | outcome [16]: inactive | max response [1]: -0.751% (inactive) and 21.2% (inactive) | max response [17]: -1.12% (inactive) | Potency [18]: inactive | parasite growth, % of DMSO control [4]: 88.5% | parasite growth remaining, % of DMSO control (lower = more inhibition) [5]: 91.5% | parasite growth, % of control (lower = inhibition) [6]: 125% | growth, % of control [7]: 105%

Cn1cnc([N+](=O)[O-])c1Sc1ncnc2nc[nH]c12
Potency [9]: inactive | outcome [10]: inactive | outcome [11]: inactive | outcome [12]: inactive | outcome [14]: inactive | outcome [15]: inactive | outcome [16]: inactive | Potency [1]: 39.8 µM (active) and 1.26 µM (active) | Potency [17]: 4.47 µM (active) and 5.01 µM (active) | parasite growth, % of DMSO control [4]: 47.3% | parasite growth remaining, % of DMSO control (lower = more inhibition) [5]: 87.7% | parasite growth, % of control (lower = inhibition) [6]: 33.8% | growth, % of control [7]: 45.9%

OCCC#Cc1nc(-c2ccc(F)cc2)c(-c2ccncc2)n1CCCc1ccccc1
remaining parasite growth % (stronger effect = lower value) [2]: 1.18% | activity, percent of control [3]: 8.27% | remaining proliferation (% of control), lower = more inhibition [19]: 7.5% | parasite growth, % of DMSO control [4]: 15% | parasite growth, % of control (lower = inhibition) [6]: 15.5% | growth, % of control [7]: 7.31% | Potency [20]: 23.5 µM (active)
